From PubChem BioAssay
This is a sample that favours compounds with a hit; in the whole collection about 1.6% have one here.
PfHsp40 rescue: restores yeast growth despite PfHsp40 toxicity; S. cerevisiae expressing PfHsp40, growth rescue, ATP luminescence; growth rescue, % at 12.5 µM; hit rate 0.68% among 340,000; AID 504582; in the data active = growth rescue above about 28%, passing the limit was not always enough;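 note: yeast W303a lacking pdr1 and pdr3 grown in galactose medium; growth measured after three days at 30 °C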
ugtP null kill: growth inhibition of S. aureus ugtP deletion strain; S. aureus RN4220 ugtP deletion, OD600 growth, 16 h; growth inhibition, % (concentration not given with the values); hit rate 0.54% among 330,000; AID 1259309; in the data active = growth inhibition above about 68%;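 note: plate controls were untreated wells for no effect and antibiotic for full effect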
BJeLR viability: BJeLR cell viability loss; BJeLR (HRASV12) viability, CellTiter-Glo ATP luminescence, 48 h; inhibition, % (no concentration beside the values); hit rate 0.17% among 300,000; AID 1554; in the data active = inhibition above about 50%
CCHF vOTU inh-1: CCHFV vOTU protease inhibition | Pep-AMC fluorescence | inhibition, % at 11.5 µM | hit rate 0.55% among 370,000 | AID 651958; note: 0% = vehicle wells with enzyme and 100% = no enzyme wells
RN4220 kill: S. aureus RN4220 growth inhibition; AID 1259311; hit rate 0.33% among 330,000; inhibition, % (concentration not given with the values); OD600, 16 h; in the data active = inhibition above about 85%;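 note: plate controls were untreated cells for no effect and reference antibiotic for full effect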
CCHF vOTU inh-2: CCHFV vOTU protease inhibition, confirmation. Recombinant CCHFV vOTU, Pep-AMC fluorescence. shares compounds with CCHF vOTU inh-1. hit rate 17% among 1,900. inhibition, % at 11.5 µM
* marks the source's active call; other numbers are inactive results; x = no result shown. Cut-off read from the data, not from the text of the source, unless noted: active = inhibition above about 30%; inactive = the rest.

SMILES	PfHsp40 rescue	ugtP null kill	BJeLR viability	CCHF vOTU inh-1	RN4220 kill	CCHF vOTU inh-2
COc1cc(/C=C2/C(=O)N(c3ccc([N+](=O)[O-])cc3)N=C2N2CCOCC2)ccc1O	0	10	-2	115*	3	8
COc1ccc(-c2cc(C(=O)NN=Cc3cccnc3)c3cc(C)cc(C)c3n2)cc1	x	18	x	x	-4	x
CCCCCCCCN1C(=O)[C@@H](CC(=O)NCc2cccc(C(F)(F)F)c2)C[C@@]2(C(=O)OC)C1=C[C@H](COCc1ccccc1)O[C@@H]2C	x	x	x	32*	x	23
CC(=O)O[C@@H]1C=C[C@@H](C#Cc2ccc(C(C)(C)C)cc2)O[C@@H]1COC(=O)Nc1ccccc1	x	x	x	34*	x	-8
O=C(NNC(=O)c1cc2ccccc2cc1O)Nc1ccc(F)cc1F	25	1	8	7	3	x
Cc1cc(C(=O)NN=Cc2cc(Br)cc([N+](=O)[O-])c2O)c2ccccc2n1	x	-4	x	x	7	x
C/C=C/COC(=O)c1[nH]c2c(c1C)C(=O)CC(c1ccco1)C2 (stereo not drawn)	2	0	38	30*	4	-17
O=C(NCc1ccc(OC(F)(F)F)cc1)C1CC(c2ccccc2C(F)(F)F)=NO1 (stereo not drawn)	38*	7	-2	37*	1	5
CCC1Sc2ccc(S(=O)(=O)CCC(=O)Nc3ccc(OC(F)(F)F)cc3)cc2NC1=O (stereo not drawn)	-1	-16	20	39*	-5	8
CN=C(Nc1ccc(Cl)cc1)c1ccc(C(F)(F)F)cc1	1	-5	3	36*	1	-5
O=[N+]([O-])c1cc(O)c2ncccc2c1	x	19	20	35*	45	52*
CCN(CC)c1cc(Cl)c2nonc2c1N	-1	18	-7	-1	5	x
CC(Cc1ccccc1)=NNC(=O)CNC(=O)c1ccc(F)cc1	x	2	x	x	2	x
Cc1[nH]c2ccc(F)cc2c(=O)c1SC(F)(F)C(F)F	0	-2	0	30*	-5	-19
COC(=O)C1=C(C)N(Cc2cccc(C(F)(F)F)c2)C(=NCc2ccc(OC)cc2)NC1c1cccc(F)c1 (stereo not drawn)	x	x	x	35*	x	4
COC(=O)NC(c1ccccc1)[C@@]1(C)CC1C(C)C(=O)Nc1ccc2ccccc2c1 (stereo partly drawn)	x	1	x	x	-1	x
CCC(NC(=O)NCc1ccccc1)(C(F)(F)F)C(F)(F)F	1	1	-3	-7	3	x
CCOc1ccc(NC(=O)CN(C)C(=O)c2cc(C)oc2C)cc1OCC	-1	6	3	-3	0	x
O=C(NN=Cc1sc(N2CCOCC2)nc1-c1ccccc1)c1ccccc1Cl	x	10	x	x	9	x
COc1ccc(C=Nn2c(C3CCCCC3)n[nH]c2=S)c(OC)c1	x	-2	x	x	4	x
CCOC(=O)c1c(CSC(=N)N)n(-c2ccc(C)cc2)c2cc(Br)c(OC(C)=O)cc12	1	-25	84*	46*	0	-2
COc1ccc2nc(NC(=O)CCN3C(=S)NC(C)(C)CC3C)sc2c1 (stereo not drawn)	-1	0	7	36*	7	-25
O=C(Nc1ccc(Cl)c(Cl)c1)c1ccc(Cl)c(Cl)c1	0	x	0	6	x	x
O=C(O)c1ccccc1NS(=O)(=O)c1ccc(NNC(=S)Nc2ccc(OC(F)F)cc2)c([N+](=O)[O-])c1	0	5	8	70*	5	65*
Cc1ccc(NC2=CC(=NS(=O)(=O)c3cccs3)c3ccccc3C2=O)cc1C	x	3	x	x	10	x
SMILES	PfHsp40 rescue	ugtP null kill	BJeLR viability	CCHF vOTU inh-1	RN4220 kill	CCHF vOTU inh-2
CC(C)(C)CC(C)(C)c1ccc(OCC(=O)NN=Cc2ccc(S(=O)(=O)O)o2)cc1	x	3	x	x	4	x
Cc1c(C(=O)O)c(=O)n(-c2ccccc2)n1-c1ccccc1	-2	4	0	-8	5	x
O=C(NCc1ccccc1)C1CC1C(NP(=O)(c1ccccc1)c1ccccc1)c1ccccc1 (stereo not drawn)	x	0	x	x	-2	x
C[n+]1c2ccccc2nc2ccc(NCCO)cc21	-1	9	11	91*	1	81*
Oc1cc(CNCc2ccccc2)c(O)cc1CNCc1ccccc1	-1	-5	x	43*	1	-2
O=C1CCN(CCc2ccccc2)CCN1C(CSc1ccccc1)c1ccccc1 (stereo not drawn)	x	1	x	x	4	x
Cc1cccc(C)c1-n1c(C)cc(/C=N\NC(=O)CC(=O)NC2CCCCC2)c1C	3	x	-13	31*	x	-4
CC(NC(=O)c1ccccc1F)C12CC3CC(CC(C3)C1)C2 (stereo not drawn)	0	-3	-7	-4	8	x
O=[N+]([O-])c1ccc(OCCOCCOc2ccc([N+](=O)[O-])cc2)cc1	0	8	-2	-11	1	x
CN1c2ccccc2C(C)(C)C12C=Cc1cc(O)ccc1O2 (stereo not drawn)	4	3	-1	8	3	x
O=C(NNc1cccc(Cl)n1)Nc1cccc(C(F)(F)F)c1	-1	-4	12	6	1	x
CCc1nnc(N/N=C/c2ccccc2F)n1N	0	x	-1	77*	x	-4
O=[N+]([O-])c1ccccc1-c1ccc(C(=S)N2CCCC2)o1	1	5	6	30*	17	39*
Cc1occc1C(=O)NC1CCCc2ccccc21 (stereo not drawn)	0	-1	5	-4	6	x
COc1ccc(N/C=C2\CCc3ccccc3C2=O)cc1	0	4	29	34*	5	-12
COC(=O)[C@@]12C[C@@H](CC(=O)NCCCCc3ccccc3)C(=O)N(Cc3cccc4ccccc34)C1=CCC(C)(C)C2	x	x	x	30*	x	9
CCOc1cc(C=NNC(=O)CSc2nncn2C)ccc1OCc1cccc(C)c1	x	6	x	x	2	x
C[n+]1c2cc(N)ccc2cc2ccc(N)cc21	228*	x	x	88*	x	54*
Cc1ccc(S(=O)(=O)N2CCN(CC(=O)NN=C/C(Cl)=C/c3ccccc3)CC2)cc1	x	5	x	x	3	x
Cc1ccc(C(=O)NC2(O)C(=O)c3ccccc3C2=O)cc1C	1	-3	-10	49*	0	27
C[n+]1c(-c2ccccc2)cc2c(=Cc3ccc([N+](=O)[O-])cc3)c3ccccc3n21	2	x	x	93*	x	57*
COc1ccccc1C1CC(=O)Oc2cc(C)c(Cl)c(C)c21 (stereo not drawn)	-1	28	x	11	1	x
CC1(C)OC(c2ccccc2)=C/C(=C/C=C2C(=O)NC(=O)NC2=O)O1	-2	-3	-3	30*	1	-1
COc1ccc(OCc2cc(C(=O)NC3CCOC(C)(C)C3)no2)c2ccccc12 (stereo not drawn)	-2	x	-8	43*	x	22
Cc1nc2ccccn2c1C(O)=C1C(=O)C(=O)N(CCN2CCOCC2)C1c1ccncc1 (stereo not drawn)	x	0	x	x	9	x
O=C(CNC(=O)Cc1ccccc1)NCC(=O)OCC(=O)c1cccc2ccccc12	-1	-10	2	31*	5	-16
CCCCC[C@@H](C)N1C[C@@H](COCc2ccccc2)Oc2cc(N3CC[C@@H](N(C)C)C3)ccc2S1(=O)=O	x	x	x	35*	x	2
CCCCCCN1C[C@H](n2cc(COC(=O)c3ccccc3)nn2)[C@@H](O)C[C@@H]1c1ccc(Cl)cc1	x	x	x	32*	x	11
